According to PubChem BioAssay (NCI):
The panel holds about 83,000 compounds, 20% with a hit somewhere; the sample as a whole holds those more often.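 For each line, cells grew in 96-well plates with the test compound present at a single concentration for 48 hours.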 The source made the active and inactive calls. The calls were made as follows: active = growth percent below 10; inactive = the rest.

How the values were obtained:
Experiment in all cases: NCI-60 one-dose screen, 48 h (100 = growth as untreated, 0 = no growth, -100 = all killed)
Conditions in all cases: 10 µM unless noted
[1] = tested on: EKVX NSCLC
[2] = tested on: SN12C renal
[3] = tested on: UO-31 renal
[4] = tested on: TK-10 renal
[5] = tested on: ACHN renal
[6] = tested on: CAKI-1 renal
[7] = tested on: A498 renal
[8] = tested on: CCRF-CEM leukemia
[9] = tested on: MOLT-4 leukemia
[10] = tested on: SR leukemia
[11] = tested on: OVCAR-8 ovarian
[12] = tested on: OVCAR-5 ovarian
[13] = tested on: OVCAR-4 ovarian
[14] = tested on: SK-OV-3 ovarian
[15] = tested on: IGROV1 ovarian
[16] = tested on: HS 578T breast
[17] = tested on: NCI/ADR-RES ovarian
[18] = tested on: T-47D breast
[19] = tested on: RPMI-8226 leukemia
[20] = tested on: OVCAR-3 ovarian

Measured: growth

N[C@@H](Cc1cn(-c2ccnc3ccccc23)nn1)C(=O)O
inactive: [1] 98.5% | [2] 93.2% | [3] 88.2% | [4] 101% | [5] 96.1% | [6] 97.3% | [7] 110% | [8] 103% | [9] 107% | [10] 95.1% | [11] 104% | [12] 101% | [13] 109% | [14] 101% | [15] 102% | [16] 109% | [17] 103% | [18] 101%

COc1ccc(CNS(=O)(=O)/N=C2\NC(=O)NC2=C(Cl)Cl)cc1
inactive: [1] 83.2% | [2] 20.7% | [3] 48.9% | [4] 41.6% | [5] 32.7% | [6] 45.9% | [8] 15.8% | [9] 19% | [10] 20.5% | [19] 15.3% | [11] 10.8% | [13] 69.1% | [15] 43.5% | [20] 30% | [16] 44% | [18] 44%
active: [7] -9.6%

CCOC(=O)c1sc(N)c(C(=O)OCC)c1C
inactive: [1] 25.9% | [2] 54.9% | [3] 31.3% | [4] 41.1% | [5] 52.9% | [6] 39.1% | [7] 13.4% | [8] 42% | [9] 26.5% | [10] 47.2% | [11] 65.1% | [12] 67.6% | [13] 62% | [15] 56.9% | [20] 70.5% | [16] 30.9%
active: [18] 7.83%

Cc1ccc2c(n1)C(=O)C(Cl)=C(Nc1cccc(C(C)C)c1)C2=O
active: [19] 2.88% | [20] 3.53% | [18] 3.43%
inactive: [1] 65% | [2] 31.9% | [3] 50.3% | [4] 119% | [5] 50.1% | [6] 75.3% | [7] 71.4% | [8] 14.8% | [9] 35.4% | [10] 24% | [11] 57.2% | [12] 109% | [13] 22.6% | [15] 22.1% | [16] 43.1%

Cc1ccc(CNS(=O)(=O)/N=C2\NC(=O)NC2=C(Cl)Cl)cc1
inactive: [1] 95.6% | [2] 26.4% | [3] 84.7% | [4] 48.8% | [5] 73% | [6] 94.6% | [7] 56.7% | [8] 16.1% | [9] 21% | [10] 69.5% | [19] 14.5% | [12] 96.7% | [13] 98.7% | [15] 101% | [20] 88.2% | [16] 66.1% | [18] 48.7%

CC(C)(C)Nc1nc2c(OCCc3ccccc3)cccn2c1-c1ccc(O)cc1
inactive: [1] 38.9% | [2] 64.3% | [3] 57.3% | [4] 113% | [5] 65.1% | [6] 80.1% | [7] 103% | [8] 38.5% | [9] 22.7% | [10] 32.5% | [11] 65.9% | [13] 65% | [14] 110% | [15] 75.4% | [20] 74.9% | [16] 86.7% | [17] 50.4% | [18] 35.9%

CS(=O)(=O)c1ccc(-n2cc(/C=C/C(=O)c3ccc(NC(=O)CO[N+](=O)[O-])cc3)c(-c3ccc(Cl)cc3)n2)cc1
inactive: [1] 90.5% | [2] 88% | [3] 115% | [4] 111% | [5] 88.5% | [6] 109% | [7] 117% | [8] 107% | [9] 119% | [10] 113% | [11] 92.5% | [12] 97.7% | [13] 114% | [14] 89.7% | [15] 94.4% | [20] 111% | [16] 83.6% | [17] 94.4% | [18] 104%

O=C(CSc1nc2sc3c(c2c(=O)n1-c1ccc(Cl)cc1)CCCC3)N/N=C/c1ccc(F)cc1
inactive: [1] 90.3% | [2] 97.1% | [3] 83.2% | [4] 125% | [5] 108% | [6] 98% | [7] 96.8% | [8] 65.9% | [9] 69.3% | [10] 39.6% | [19] 97.2% | [11] 96.7% | [13] 89.8% | [14] 116% | [15] 104% | [20] 133% | [16] 115% | [17] 104% | [18] 109%

Cn1cc(-c2cc(N)n3nc(-c4cn(C)c5ccc(Cl)cc45)cc3n2)c2cc(Cl)ccc21
inactive: [1] 94.9% | [2] 85% | [3] 100% | [4] 116% | [5] 102% | [6] 83.2% | [7] 73.1% | [8] 24.8% | [9] 51% | [11] 90.4% | [12] 107% | [13] 75.1% | [14] 123% | [15] 88.9% | [20] 84.8% | [16] 107% | [17] 73.5% | [18] 90.7%
active: [10] 5.66%

CCOc1ccc2nc(NC(=O)c3ccc(C(F)(F)F)cc3)sc2c1
inactive: [1] 102% | [2] 101% | [3] 104% | [4] 95.4% | [5] 110% | [6] 98.1% | [7] 95.7% | [8] 92.1% | [9] 103% | [10] 89.5% | [19] 100% | [11] 107% | [12] 105% | [13] 107% | [15] 113% | [20] 109% | [16] 114% | [18] 97.7%

COc1ccc(NC2=CC(=O)C(C)=C(C)C2=O)cc1
inactive: [1] 78.8% | [2] 86.4% | [3] 81.2% | [4] 156% | [5] 96.1% | [6] 93.5% | [7] 84.4% | [8] 70.1% | [9] 75.6% | [10] 82.3% | [11] 79.1% | [12] 109% | [13] 43.8% | [15] 89.3% | [16] 110% | [18] 67.5%
active: [20] 9.94%

COc1ccc(-c2nc3ccc(-c4nnc(SCC(=O)Nc5ccc(C(=O)/C=C/c6ccccc6)cc5)o4)cc3[nH]2)cc1OC
inactive: [1] 104% | [2] 94.8% | [3] 88.5% | [4] 133% | [5] 96.3% | [6] 97% | [7] 112% | [8] 88.4% | [9] 80.5% | [10] 83.6% | [19] 64% | [12] 99.4% | [13] 109% | [14] 117% | [15] 96.4% | [20] 114% | [16] 96.1% | [17] 110% | [18] 86.9%

N[C@@H](Cc1cn(-c2c3ccccc3nc3ccccc23)nn1)C(=O)O
inactive: [1] 101% | [2] 98.2% | [3] 89.6% | [4] 140% | [5] 93.5% | [6] 93.8% | [7] 102% | [8] 97.3% | [9] 99.1% | [10] 86% | [19] 99.9% | [11] 103% | [13] 101% | [14] 87.7% | [15] 97.5% | [16] 99.8% | [17] 105% | [18] 96.2%

O=C(Nc1nc2ccc(O)cc2s1)c1cccc(C(F)(F)F)c1
inactive: [1] 55.6% | [2] 68.9% | [3] 33.4% | [4] 80.8% | [5] 53% | [6] 53% | [7] 78.9% | [8] 31% | [9] 34.6% | [10] 75.7% | [19] 46.9% | [11] 55.5% | [12] 93.4% | [13] 63.6% | [15] 64.4% | [20] 67.2% | [16] 101% | [18] 51.3%

CC1=C(C)C(=O)C(Nc2cccc(C(F)(F)F)c2)=C(Cl)C1=O
inactive: [1] 49.4% | [2] 87.6% | [3] 77.3% | [4] 184% | [6] 92.7% | [7] 55.2% | [9] 23.5% | [10] 25% | [11] 87.1% | [12] 100% | [20] 70.4% | [16] 87.6%
active: [5] -37.7% | [8] 5.9% | [19] -3.12% | [13] -80.4% | [15] -7.2% | [18] -39%

CN(C)c1ccc(-c2c(NC(C)(C)C)nc3c(OCCc4ccccc4)cccn23)cc1
inactive: [2] 12.5% | [4] 52.1% | [5] 17.7% | [6] 11.7% | [7] 24.5% | [11] 18.7% | [12] 21.5% | [13] 31.3% | [15] 23.3% | [16] 23.8% | [18] 10.1%
active: [1] 8.16% | [3] 4.11% | [8] 5.5% | [9] 1.16% | [10] -0.837% | [19] -27.5% | [14] 8.93% | [17] 4.77%

CC1=C(C)C(=O)C(Nc2ccccc2)=C(Cl)C1=O
inactive: [1] 55.2% | [2] 91.1% | [3] 98.8% | [4] 128% | [5] 100% | [6] 96.1% | [7] 91.2% | [9] 12.7% | [10] 62.9% | [19] 53.6% | [11] 94.9% | [12] 104% | [20] 102% | [16] 101%
active: [8] 5.28% | [13] -97.9% | [15] 9.69% | [18] -38.9%
